TRPML1 ag: activates the human TRPML1 channel. 0.12% of 410,000 active. activation, % (no concentration beside the values). TRPML1-expressing cells, Ca2+ dye fluorescence, FDSS. Q9GZU1; in the data active means activation above about 50%; inconclusive means mostly about 30% to 49%; further: 0% is about no effect
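Calcium fluorescence on an FDSS kinetic reader gave the read-out. Tet-induced TRPML1-DL cells were plated overnight, dye-loaded (Ca8 with quencher, 45-90 min, room temperature, dark), then read 110 s after compound addition, and again 110 s after 4uM final 54-4 (EC80).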
Vif-A3G inh: blocks the Vif interaction with human APOBEC3G; Potency, µM (series often up to 46.1 µM), without a hit: top-dose activity, negative = active, hits mostly inhibitors; Q9HC16; 0.076% of 410,000 active; HeLa A3G-eYFP + Vif (tagged APOBEC3G with the HIV-1 protein that degrades it), YFP fluorescence, overnight; further: potency means the concentration at half of the fitted maximal effect; on the % scale 0 is the no-effect control and ±100 the full control effect; nearly all actives have a fitted effect of over 60% in size
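Read-out is eYFP fluorescence (Ex 488/Em 500-530) from Vif-expressing HeLa A3G-eYFP cells; more signal means A3G escaped Vif-mediated degradation. Cells plated overnight, compound pinned in, incubated overnight at 37 deg C.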
TRPML1 inh: blocks the human TRPML1 channel. Q9GZU1. TRPML1-inducible cells, Ca2+ dye fluorescence, FDSS; active compounds read low; inhibition of EC80 agonist-evoked calcium signal. activity change, negative = inhibition, % (no concentration beside the values). 0.02% of 390,000 active; in the data active means activity change below about -50%; inconclusive means between about -30% and that limit;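 further: stimulus is agonist 54-4 at its EC80 concentration; on the % scale 0 is the no-effect control and ±100 the full control effect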
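TRPML1-DL cells, Tet-induced overnight (~16 h, 37 °C) at 1,500 cells/well, were loaded with Ca8 no-wash dye plus quencher for 45-90 min at room temperature. Compounds were pinned during FDSS kinetic reading; agonist 54-4 at EC80 (4 uM final) then added.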
Vif-APOBEC3F blk: Vif-A3F binding inhibition. HeLa A3F-eYFP + Vif (tagged APOBEC3F with the HIV-1 protein that degrades it), YFP fluorescence increase. AID 602313. Potency, µM (highest dose often 46.1 µM), for the others: at the highest dose activity, negative = active. 0.2% of 390,000 active; further: potency means the concentration at half of the fitted maximal effect; % of control where 0% means no effect; nearly all actives have a fitted effect of over 65% in size
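Fluorescence increase (Ex 488/Em 500-530) after overnight compound treatment at 37 deg C flags inhibition of Vif-driven A3F-eYFP loss in stable HeLa A3F-eYFP/Vif cells seeded overnight beforehand.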
GRP78 ERSR act: induces the endoplasmic reticulum stress response in human glioma cells | Potency, µM, inactives show at the top dose activation, most hits filed as activators | AID 602332 | U87-MG GRP78 promoter luciferase reporter, 16 h | 0.02% of 420,000 active; further: potency means the concentration at half of the fitted maximal effect; series mostly up to about 76 µM; % of control where 0% means no effect; nearly all actives have a fitted effect of over 35% in size
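ERSR induction read as luciferase luminescence (Bright-Glo, 10 min at room temperature) in stably transfected human U87-MG glioma cells exposed to compounds for 16 h, using GRP78 as sensor.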
ALOX12 inh: inhibitors of human 12S-lipoxygenase ALOX12; 1.1% of 580,000 active; purified 12hLO, xylenol orange hydroperoxide absorbance; AID 1671190; Potency, µM (top dose mostly 108 µM), inactives show top-dose activity change, negative = inhibition, hits mostly inhibitors; further: potency means the concentration at half of the fitted maximal effect; on the % scale 0 is the no-effect control and ±100 the full control effect
Target sequence (P18054 whole entry, looked up): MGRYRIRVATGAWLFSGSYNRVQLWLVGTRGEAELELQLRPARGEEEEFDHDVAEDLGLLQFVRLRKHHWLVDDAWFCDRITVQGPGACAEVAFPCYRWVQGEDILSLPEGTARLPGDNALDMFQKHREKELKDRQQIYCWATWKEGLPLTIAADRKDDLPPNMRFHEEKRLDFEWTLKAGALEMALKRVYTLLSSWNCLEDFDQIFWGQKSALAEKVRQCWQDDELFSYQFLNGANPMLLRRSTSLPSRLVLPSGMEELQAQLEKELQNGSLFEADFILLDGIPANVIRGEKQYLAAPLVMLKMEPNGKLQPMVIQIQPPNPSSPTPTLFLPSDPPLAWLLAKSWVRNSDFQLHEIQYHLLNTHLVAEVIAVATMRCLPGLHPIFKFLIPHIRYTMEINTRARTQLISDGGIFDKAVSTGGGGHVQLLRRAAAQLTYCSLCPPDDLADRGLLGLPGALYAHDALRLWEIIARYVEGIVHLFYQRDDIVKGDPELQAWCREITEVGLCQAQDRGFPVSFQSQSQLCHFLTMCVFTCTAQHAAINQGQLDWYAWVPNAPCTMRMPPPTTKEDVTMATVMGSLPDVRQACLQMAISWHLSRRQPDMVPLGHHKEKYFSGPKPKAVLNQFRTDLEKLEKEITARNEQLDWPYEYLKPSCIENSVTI
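Purified human 12hLO at 150 nM in 25 mM Hepes, 0.01% Triton X-100, pH 7.0, preincubated 15 min at room temperature with compound. Reaction started with 40 uM arachidonic acid, 30 min at room temperature. Hydroperoxide measured by Fe-xylenol orange, 573/405 nm absorbance ratio.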
The depositor's hits bear a star; ! = not confirmed by another sample; [ ] = another dose, or the depositor's remark. In the library only some 1.3% were active in any assay of this set; here they are far more common. Unless noted, the call rests on the fitted dose curve; in most records, active means well fitted curve in the direction sought with a large enough effect; inconclusive means small, poorly fitted or top-dose-only effect, or another doubt; inactive means no such curve, though single readings can be large; an effect the other way counts as inactive or inconclusive.

Screening Cc1ccc(-n2sc3ccccc3c2=O)cc1 returned TRPML1 ag 3, Vif-A3G inh -14%, TRPML1 inh 18, Vif-APOBEC3F blk 1%, GRP78 ERSR act -9% and ALOX12 inh 1.1µM*.
`CCN(CC)c1nc2ccccc2nc1C(C#N)S(=O)(=O)c1ccc(C)cc1` (stereo not drawn) gave ALOX12 inh 14µM*.
For O=C(NCCc1ccccc1)N1CC(Oc2ccccc2-c2nc(-c3ccccc3)no2)C1 the results were ALOX12 inh -18%.
N#Cc1ccc2c(c1)OCCO2 was read as ALOX12 inh 8.9µM*.
For O=C(c1ccc(COc2ccccc2Cl)o1)N1CCN(Cc2ccc3c(c2)OCO3)CC1 the results were TRPML1 ag 5, Vif-A3G inh 2%, TRPML1 inh 27, Vif-APOBEC3F blk -12%, GRP78 ERSR act -4% and ALOX12 inh 45µM*!.
CN(C)S(=O)(=O)c1ccc(N2CCCC2)c(C(=O)NCC(=O)Nc2ccc(F)c(F)c2)c1 was read as TRPML1 ag 0, Vif-A3G inh 0%, TRPML1 inh -22, Vif-APOBEC3F blk -18%, GRP78 ERSR act -4% and ALOX12 inh inconclusive.
Screening Cc1noc(C)c1CS(=O)(=O)c1ccccc1Br returned ALOX12 inh 28%.
CNc1ccc(Br)cc(C(=O)/C=C/c2cccc(Cl)c2Cl)c1=O was read as TRPML1 ag 3, Vif-A3G inh inconclusive, TRPML1 inh 3, Vif-APOBEC3F blk inconclusive, GRP78 ERSR act 11% and ALOX12 inh 6.3µM*.
Screening O=C(N/N=C/c1cccs1)c1cc(-c2ccccc2)nc2ccccc12 returned ALOX12 inh -7%.
For CCSC1=NC(C)(C)C=C(/C=C/c2ccc(Cl)cc2Cl)N1 the results were TRPML1 ag -1, Vif-A3G inh -28%, TRPML1 inh 11, Vif-APOBEC3F blk -14%, GRP78 ERSR act inconclusive and ALOX12 inh 40µM*.
For C#CCNC(=O)c1ccc2c(c1)NC(=O)CS2 the results were ALOX12 inh -23%.
`O=C(Nc1ccccc1)c1ccccc1NC(=O)c1ccccc1[N+](=O)[O-]` gave TRPML1 ag 0, Vif-A3G inh 1%, TRPML1 inh -22, Vif-APOBEC3F blk 1%, GRP78 ERSR act -2% and ALOX12 inh 423%.
O=C(Nc1ccc(Cl)cc1)c1csc(C(O)c2cccc(OC(F)(F)F)c2)n1 (stereo not drawn) was read as ALOX12 inh 14µM*.
Screening COc1ccc(NS(=O)(=O)c2ccc(NC(=S)NC(=O)c3cccc(F)c3)cc2)nn1 returned TRPML1 ag -1, Vif-A3G inh 1%, TRPML1 inh 10, Vif-APOBEC3F blk 7%, GRP78 ERSR act -3% and ALOX12 inh 40µM*.
Screening CN(C)c1ccc(C=c2c3ccccc3n3c2c2ccccc2[n+]3C)cc1 returned TRPML1 ag 1, Vif-A3G inh 3%, TRPML1 inh 4, Vif-APOBEC3F blk 2%, GRP78 ERSR act -11% and ALOX12 inh 5µM*.
`CC(C)(C)c1ccc(-c2cc(C[C@H]3CNCC[C@H]3CC(=O)O)no2)cc1` gave ALOX12 inh 20%[176 µM].
For O=C(CC1CCCCC1)Nc1cc(C(F)(F)F)ccc1Cl the results were ALOX12 inh 7%.
Screening Cc1sc2nc(CSc3nnnn3-c3ccc(Cl)cc3)[nH]c(=O)c2c1C returned TRPML1 ag 0, Vif-A3G inh -19%, TRPML1 inh -7, Vif-APOBEC3F blk 32µM*, GRP78 ERSR act -4% and ALOX12 inh -19%.
`CC(=O)c1ccc(S(=O)(=O)N2CCCCCC2c2cccn2C)cc1` (stereo not drawn) gave ALOX12 inh -28%.
For CCc1ccc2c(C)nc(Nc3nc(C)c(CCC(C)C)c(=O)[nH]3)nc2c1 the results were ALOX12 inh 2%.
`O=C(O)c1cc(O)ccc1N=Nc1ccccc1` gave TRPML1 ag -1, Vif-A3G inh inconclusive, TRPML1 inh -2, Vif-APOBEC3F blk 1%, GRP78 ERSR act 28µM* and ALOX12 inh 60%.
`O=C(Oc1c(Cl)cc(Cl)c2cccnc12)c1ccco1` gave TRPML1 ag 0, Vif-A3G inh -16%, TRPML1 inh 1, Vif-APOBEC3F blk -5%, GRP78 ERSR act -3% and ALOX12 inh 7.1µM*.
Screening CN1CCN(c2ccc(NC(=O)c3ccc(-c4ccc(Br)cc4)o3)cc2)CC1 returned TRPML1 ag 0, Vif-A3G inh inconclusive, TRPML1 inh -17, Vif-APOBEC3F blk -4%, GRP78 ERSR act -2% and ALOX12 inh 50µM*.
Screening O=C(COC(=O)c1ccc(O)cc1O)Nc1ccc(Cl)cn1 returned TRPML1 ag inconclusive, Vif-A3G inh -10%, TRPML1 inh -3, Vif-APOBEC3F blk 3%, GRP78 ERSR act 2% and ALOX12 inh inconclusive.
`COc1ccc(-n2cc(-c3ccccc3)[nH]c2=S)cc1` gave TRPML1 ag 2, Vif-A3G inh 0%, TRPML1 inh 13, Vif-APOBEC3F blk -20%, GRP78 ERSR act 2% and ALOX12 inh inconclusive.
CN(C)c1ccc(/C=C/c2cnnc3ccccc23)cc1 was read as TRPML1 ag 16, Vif-A3G inh 8.9µM* and GRP78 ERSR act -1%.
For CCc1nnc(NS(=O)(=O)c2ccc(NC(=O)c3ccc(Cl)cc3)cc2)s1 the results were Vif-A3G inh -3%, Vif-APOBEC3F blk -3%, GRP78 ERSR act -1% and ALOX12 inh -11%.
`CCCCCc1ccc(/C=C/C(=O)O)cc1` gave ALOX12 inh 6%.
Screening Cc1sc(NC(=O)CN2CCCCC2)nc1-c1ccccc1 returned ALOX12 inh 0%.
Screening CC(C)(C)CC(=O)Nc1cnc(-c2ccc(Cl)cc2)nc1 returned ALOX12 inh 18%.
Screening COc1ccc(-c2cc(C(=O)OCC(=O)c3ccc(C)cc3)c3cccc(Cl)c3n2)cc1 returned TRPML1 ag 0, Vif-A3G inh -2%, TRPML1 inh 1, Vif-APOBEC3F blk -10%, GRP78 ERSR act -3% and ALOX12 inh inconclusive.
COc1ccccc1C(=O)N1CCN(c2oc(-c3cccs3)nc2C#N)CC1 was read as ALOX12 inh 5%.

Source: PubChem (National Center for Advancing Translational Sciences (NCATS))
